According to the supplement of paper PMC11732987, “Enantioselective OTUD7B fragment discovery through chemoproteomics screening and high-throughput optimisation” (Communications Chemistry, 2025):

How the values were obtained:
Assay in all cases: log2 ratio of Biotin-Ahx-Ub-VS probe labelling (fragment/DMSO); higher = less target engagement (more negative = stronger competition), active = hit call of the paper (q ≤ 0.05, log2 ratio ≤ -1)
Settings in all cases: compound concentration: 200 uM; treatment time: 3 h
USP9X = USP9X (UniProt Q93008)
Summary of the method: (§1)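 In triplicate, 495 µg of HEK293T lysate per sample was incubated with fragment at 200 µM or vehicle for 3 h. Biotin-Ahx-Ub-VS was then added to 0.5 µM final for 1 h, and labelled DUBs were captured with NeutrAvidin, digested with LysC and trypsin, and measured by diaPASEF LC-MS/MS. Data are average log2 fragment/vehicle ratios by unpaired t-test from global-median-normalised Spectronaut label-free quantities, restricted to proteins with ≥2 unique peptides.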

UniProt O00487 = target: UniProt O00487
Chain of UniProt O00487 (O00487 whole entry): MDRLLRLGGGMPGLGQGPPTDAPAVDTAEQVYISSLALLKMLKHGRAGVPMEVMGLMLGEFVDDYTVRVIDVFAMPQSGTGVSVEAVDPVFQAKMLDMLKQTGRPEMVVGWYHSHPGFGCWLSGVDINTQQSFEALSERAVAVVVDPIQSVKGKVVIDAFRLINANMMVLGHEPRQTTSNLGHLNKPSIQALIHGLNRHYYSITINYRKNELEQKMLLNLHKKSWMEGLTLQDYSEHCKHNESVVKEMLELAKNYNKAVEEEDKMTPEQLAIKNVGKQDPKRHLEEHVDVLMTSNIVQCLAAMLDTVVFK
Summary of the method: as §1

UniProt O00507 = target: UniProt O00507
Chain of UniProt O00507 (O00507 whole entry): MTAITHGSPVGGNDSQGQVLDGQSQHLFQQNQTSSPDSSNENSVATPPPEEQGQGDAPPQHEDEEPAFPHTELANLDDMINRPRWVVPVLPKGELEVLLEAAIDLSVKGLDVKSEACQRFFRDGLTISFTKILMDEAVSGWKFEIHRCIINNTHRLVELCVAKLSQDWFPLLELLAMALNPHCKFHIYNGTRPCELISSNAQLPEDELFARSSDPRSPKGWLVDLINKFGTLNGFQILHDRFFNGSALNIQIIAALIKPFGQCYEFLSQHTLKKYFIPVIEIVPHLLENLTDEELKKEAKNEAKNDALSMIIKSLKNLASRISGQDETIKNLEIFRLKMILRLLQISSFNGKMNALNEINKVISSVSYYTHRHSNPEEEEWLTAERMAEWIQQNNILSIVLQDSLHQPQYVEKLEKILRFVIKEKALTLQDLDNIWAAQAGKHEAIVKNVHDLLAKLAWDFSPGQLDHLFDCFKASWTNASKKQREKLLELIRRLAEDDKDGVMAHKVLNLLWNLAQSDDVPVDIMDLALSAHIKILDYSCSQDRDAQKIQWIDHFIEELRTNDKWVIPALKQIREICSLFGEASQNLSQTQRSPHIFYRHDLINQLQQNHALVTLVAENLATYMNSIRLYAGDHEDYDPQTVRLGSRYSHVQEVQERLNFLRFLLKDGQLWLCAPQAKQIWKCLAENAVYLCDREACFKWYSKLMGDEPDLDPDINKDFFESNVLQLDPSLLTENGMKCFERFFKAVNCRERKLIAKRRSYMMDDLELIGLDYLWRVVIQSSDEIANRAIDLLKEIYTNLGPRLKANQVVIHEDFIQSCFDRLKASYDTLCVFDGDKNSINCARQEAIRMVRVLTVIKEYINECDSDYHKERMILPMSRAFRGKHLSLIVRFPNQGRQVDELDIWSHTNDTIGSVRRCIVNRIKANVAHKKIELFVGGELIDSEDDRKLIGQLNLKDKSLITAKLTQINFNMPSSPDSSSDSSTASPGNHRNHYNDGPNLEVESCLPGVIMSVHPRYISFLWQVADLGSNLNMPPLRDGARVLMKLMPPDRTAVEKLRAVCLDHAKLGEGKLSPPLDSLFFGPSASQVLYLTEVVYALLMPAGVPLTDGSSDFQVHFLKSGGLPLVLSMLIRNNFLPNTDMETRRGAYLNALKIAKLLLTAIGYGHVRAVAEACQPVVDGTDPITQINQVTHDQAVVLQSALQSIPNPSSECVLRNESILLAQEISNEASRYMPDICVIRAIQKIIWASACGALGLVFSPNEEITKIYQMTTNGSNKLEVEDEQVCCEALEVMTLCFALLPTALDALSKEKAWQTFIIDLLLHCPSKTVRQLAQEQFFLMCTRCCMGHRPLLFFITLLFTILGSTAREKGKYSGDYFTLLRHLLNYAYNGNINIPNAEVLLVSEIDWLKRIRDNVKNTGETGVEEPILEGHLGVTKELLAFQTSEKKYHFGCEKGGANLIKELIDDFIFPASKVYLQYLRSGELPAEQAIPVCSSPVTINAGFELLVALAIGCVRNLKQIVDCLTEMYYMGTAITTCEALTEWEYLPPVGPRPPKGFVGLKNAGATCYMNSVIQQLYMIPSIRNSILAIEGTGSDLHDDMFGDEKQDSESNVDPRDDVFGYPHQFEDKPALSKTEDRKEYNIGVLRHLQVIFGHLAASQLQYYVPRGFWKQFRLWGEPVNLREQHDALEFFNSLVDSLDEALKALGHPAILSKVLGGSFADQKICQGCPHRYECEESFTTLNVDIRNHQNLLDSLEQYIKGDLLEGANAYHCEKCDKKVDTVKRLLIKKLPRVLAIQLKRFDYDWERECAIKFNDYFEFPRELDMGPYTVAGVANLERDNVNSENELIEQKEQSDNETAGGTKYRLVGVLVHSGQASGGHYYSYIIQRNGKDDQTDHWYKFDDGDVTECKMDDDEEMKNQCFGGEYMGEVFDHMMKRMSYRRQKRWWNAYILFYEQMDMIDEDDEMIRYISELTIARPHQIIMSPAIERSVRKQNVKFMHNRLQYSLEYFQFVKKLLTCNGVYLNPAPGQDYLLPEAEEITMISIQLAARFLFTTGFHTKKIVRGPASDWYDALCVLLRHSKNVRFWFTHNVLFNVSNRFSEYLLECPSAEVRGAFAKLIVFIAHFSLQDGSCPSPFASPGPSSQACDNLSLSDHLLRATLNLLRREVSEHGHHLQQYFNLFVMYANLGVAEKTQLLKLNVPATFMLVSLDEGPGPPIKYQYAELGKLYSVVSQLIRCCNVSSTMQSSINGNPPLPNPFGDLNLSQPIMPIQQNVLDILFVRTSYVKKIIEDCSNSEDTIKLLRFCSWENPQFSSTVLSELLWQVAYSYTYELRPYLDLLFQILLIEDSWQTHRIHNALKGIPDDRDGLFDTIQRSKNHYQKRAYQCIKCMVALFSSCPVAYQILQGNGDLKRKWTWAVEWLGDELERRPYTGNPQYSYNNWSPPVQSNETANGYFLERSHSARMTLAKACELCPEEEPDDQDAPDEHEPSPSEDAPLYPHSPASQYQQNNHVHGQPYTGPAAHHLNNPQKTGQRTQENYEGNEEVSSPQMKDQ
Summary of the method: as §1

UniProt P51784 = target: UniProt P51784
Chain of UniProt P51784 (P51784 whole entry): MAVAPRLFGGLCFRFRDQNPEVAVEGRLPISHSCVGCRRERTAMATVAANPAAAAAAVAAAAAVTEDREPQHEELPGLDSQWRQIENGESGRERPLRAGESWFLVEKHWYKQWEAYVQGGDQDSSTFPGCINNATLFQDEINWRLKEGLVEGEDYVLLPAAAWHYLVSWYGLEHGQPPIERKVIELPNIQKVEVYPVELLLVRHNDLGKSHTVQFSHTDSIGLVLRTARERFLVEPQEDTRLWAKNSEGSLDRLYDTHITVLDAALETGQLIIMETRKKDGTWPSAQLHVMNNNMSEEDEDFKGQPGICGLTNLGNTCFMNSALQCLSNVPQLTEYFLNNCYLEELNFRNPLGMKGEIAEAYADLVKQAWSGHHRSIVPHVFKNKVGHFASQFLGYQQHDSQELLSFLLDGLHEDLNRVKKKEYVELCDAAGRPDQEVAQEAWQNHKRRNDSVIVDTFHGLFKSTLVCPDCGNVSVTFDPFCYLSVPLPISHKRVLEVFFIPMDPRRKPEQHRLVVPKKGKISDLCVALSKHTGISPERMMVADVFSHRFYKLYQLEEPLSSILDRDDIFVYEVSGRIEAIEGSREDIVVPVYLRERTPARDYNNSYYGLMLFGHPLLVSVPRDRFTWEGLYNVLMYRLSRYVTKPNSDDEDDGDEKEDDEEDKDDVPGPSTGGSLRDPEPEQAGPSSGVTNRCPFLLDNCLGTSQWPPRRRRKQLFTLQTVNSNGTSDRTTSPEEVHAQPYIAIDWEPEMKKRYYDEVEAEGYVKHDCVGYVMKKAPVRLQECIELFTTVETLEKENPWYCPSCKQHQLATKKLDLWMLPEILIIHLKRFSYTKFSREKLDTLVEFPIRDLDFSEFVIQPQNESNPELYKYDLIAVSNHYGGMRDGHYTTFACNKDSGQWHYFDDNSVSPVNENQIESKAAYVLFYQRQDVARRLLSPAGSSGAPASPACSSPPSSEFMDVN
Summary of the method: as §1

UniProt Q5T2D3 = target: T1, UniProt Q5T2D3
T1 sequence (whole entry): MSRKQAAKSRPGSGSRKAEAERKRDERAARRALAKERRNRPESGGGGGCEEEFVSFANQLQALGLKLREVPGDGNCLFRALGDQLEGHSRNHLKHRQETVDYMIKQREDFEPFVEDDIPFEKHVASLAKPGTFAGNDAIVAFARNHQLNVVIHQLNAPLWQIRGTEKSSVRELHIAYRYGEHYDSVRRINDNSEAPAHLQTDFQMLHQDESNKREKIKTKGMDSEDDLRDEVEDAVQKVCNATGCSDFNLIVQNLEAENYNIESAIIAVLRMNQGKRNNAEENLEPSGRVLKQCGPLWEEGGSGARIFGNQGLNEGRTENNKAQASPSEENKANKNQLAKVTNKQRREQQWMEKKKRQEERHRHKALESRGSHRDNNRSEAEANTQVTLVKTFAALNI
Summary of the method: as §1

UniProt Q8TE49 = target: T2, UniProt Q8TE49
T2 sequence (whole entry): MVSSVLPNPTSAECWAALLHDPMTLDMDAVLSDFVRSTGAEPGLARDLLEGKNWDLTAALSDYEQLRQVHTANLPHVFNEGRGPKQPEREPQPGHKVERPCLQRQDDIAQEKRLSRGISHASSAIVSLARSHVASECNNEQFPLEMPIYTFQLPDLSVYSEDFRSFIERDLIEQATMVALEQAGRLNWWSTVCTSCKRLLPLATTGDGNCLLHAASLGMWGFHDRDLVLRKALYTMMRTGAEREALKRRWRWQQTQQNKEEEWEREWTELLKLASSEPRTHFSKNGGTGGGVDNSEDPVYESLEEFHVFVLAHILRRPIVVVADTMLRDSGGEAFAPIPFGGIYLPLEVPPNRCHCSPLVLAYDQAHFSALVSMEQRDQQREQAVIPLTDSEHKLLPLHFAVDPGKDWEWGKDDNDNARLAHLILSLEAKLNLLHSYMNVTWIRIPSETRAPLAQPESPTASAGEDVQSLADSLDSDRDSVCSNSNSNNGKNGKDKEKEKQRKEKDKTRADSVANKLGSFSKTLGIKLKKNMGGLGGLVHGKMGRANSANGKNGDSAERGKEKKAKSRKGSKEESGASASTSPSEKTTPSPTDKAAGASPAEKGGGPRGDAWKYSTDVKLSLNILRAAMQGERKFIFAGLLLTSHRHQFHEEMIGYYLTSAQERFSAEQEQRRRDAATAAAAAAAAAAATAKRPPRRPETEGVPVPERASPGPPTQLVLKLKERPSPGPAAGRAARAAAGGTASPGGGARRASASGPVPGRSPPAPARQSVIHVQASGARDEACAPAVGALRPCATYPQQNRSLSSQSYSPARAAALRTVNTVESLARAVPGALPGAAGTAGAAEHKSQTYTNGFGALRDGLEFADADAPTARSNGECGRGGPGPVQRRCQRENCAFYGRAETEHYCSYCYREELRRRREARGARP
Summary of the method: as §1

UniProt Q9P2H5 = target: T3, UniProt Q9P2H5
T3 sequence (whole entry): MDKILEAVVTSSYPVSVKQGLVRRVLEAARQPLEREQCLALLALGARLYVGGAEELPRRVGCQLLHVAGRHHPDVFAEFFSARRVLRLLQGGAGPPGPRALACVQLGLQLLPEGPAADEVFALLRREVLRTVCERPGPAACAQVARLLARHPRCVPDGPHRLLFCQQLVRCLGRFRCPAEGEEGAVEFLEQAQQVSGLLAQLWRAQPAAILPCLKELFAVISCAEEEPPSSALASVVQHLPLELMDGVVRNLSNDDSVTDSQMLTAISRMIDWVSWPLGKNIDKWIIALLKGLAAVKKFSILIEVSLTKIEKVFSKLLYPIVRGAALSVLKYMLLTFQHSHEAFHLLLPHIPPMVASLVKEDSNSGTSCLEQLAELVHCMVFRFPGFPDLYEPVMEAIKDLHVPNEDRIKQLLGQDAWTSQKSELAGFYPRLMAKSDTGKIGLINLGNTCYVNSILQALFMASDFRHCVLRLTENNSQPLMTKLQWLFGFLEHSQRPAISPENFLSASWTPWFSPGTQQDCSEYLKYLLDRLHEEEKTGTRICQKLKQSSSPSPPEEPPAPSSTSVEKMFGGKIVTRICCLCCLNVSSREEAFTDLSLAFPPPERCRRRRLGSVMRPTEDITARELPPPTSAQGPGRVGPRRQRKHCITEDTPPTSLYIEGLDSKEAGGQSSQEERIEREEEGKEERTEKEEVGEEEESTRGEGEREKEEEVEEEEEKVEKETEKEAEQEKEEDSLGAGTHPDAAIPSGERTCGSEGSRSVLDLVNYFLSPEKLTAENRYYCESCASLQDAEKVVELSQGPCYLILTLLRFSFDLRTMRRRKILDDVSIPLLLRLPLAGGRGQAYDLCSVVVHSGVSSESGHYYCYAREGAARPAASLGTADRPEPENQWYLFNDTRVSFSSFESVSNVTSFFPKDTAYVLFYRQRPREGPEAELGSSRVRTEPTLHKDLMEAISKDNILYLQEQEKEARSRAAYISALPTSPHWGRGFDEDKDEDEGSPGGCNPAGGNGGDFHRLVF
Summary of the method: as §1

UniProt Q9UGI0 = target: T4, UniProt Q9UGI0
T4 sequence (whole entry): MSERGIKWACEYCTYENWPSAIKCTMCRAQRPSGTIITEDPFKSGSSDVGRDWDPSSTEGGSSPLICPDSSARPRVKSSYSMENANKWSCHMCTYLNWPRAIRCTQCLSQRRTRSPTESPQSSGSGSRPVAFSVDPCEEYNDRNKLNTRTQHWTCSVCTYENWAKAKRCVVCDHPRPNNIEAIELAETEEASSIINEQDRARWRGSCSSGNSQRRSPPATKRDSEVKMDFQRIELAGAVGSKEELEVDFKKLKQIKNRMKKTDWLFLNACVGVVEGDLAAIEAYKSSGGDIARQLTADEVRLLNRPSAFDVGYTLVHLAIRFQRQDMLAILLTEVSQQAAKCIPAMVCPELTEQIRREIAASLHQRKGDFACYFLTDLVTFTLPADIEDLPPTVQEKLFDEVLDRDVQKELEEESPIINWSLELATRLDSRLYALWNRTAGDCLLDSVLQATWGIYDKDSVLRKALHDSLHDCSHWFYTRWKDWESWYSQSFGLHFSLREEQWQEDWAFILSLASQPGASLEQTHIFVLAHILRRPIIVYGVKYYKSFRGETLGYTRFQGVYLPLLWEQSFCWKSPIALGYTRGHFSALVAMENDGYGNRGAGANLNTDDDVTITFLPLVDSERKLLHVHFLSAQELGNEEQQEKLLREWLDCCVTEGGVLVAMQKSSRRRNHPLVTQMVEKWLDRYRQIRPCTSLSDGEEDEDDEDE
Summary of the method: as §1

YOD1 = target: T5, YOD1 (UniProt Q5VVQ6)
T5 sequence (whole entry): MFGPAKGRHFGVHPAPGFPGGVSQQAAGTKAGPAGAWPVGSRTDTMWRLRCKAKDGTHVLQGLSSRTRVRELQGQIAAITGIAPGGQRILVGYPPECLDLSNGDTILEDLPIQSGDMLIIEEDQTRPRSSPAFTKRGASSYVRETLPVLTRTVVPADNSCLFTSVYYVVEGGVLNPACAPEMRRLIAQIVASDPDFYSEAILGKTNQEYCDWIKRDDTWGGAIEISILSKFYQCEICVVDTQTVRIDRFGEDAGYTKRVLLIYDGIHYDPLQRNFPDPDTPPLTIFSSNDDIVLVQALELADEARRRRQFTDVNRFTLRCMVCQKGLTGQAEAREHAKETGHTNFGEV
Summary of the method: as §1

Measured: log2 ratio of Biotin-Ahx-Ub-VS probe labelling

CCN(C(=O)CCl)C1CCS(=O)(=O)C1 (centres undefined)
inactive: USP9X -0.112 | UniProt O00487 0.0162 | UniProt O00507 0.545 | UniProt P51784 -0.0519 | UniProt Q5T2D3 0.00795 | UniProt Q8TE49 -0.222 | UniProt Q9P2H5 -0.211 | UniProt Q9UGI0 -0.289 | YOD1 0.133
